Our source for the fluorescence interference ratio values is PubChem BioAssay AID720488 (Milwaukee Institute for Drug Discovery, 2013).

Hit rate of the full screen: of about 16,000 compounds, about 960 (6%) were called active. This is one part of a sample in which actives are shown more often than they occur.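 Rule for the calls: active = compound fluorescence over control fluorescence at most 0.8, a quencher, or at least a set upper limit, an enhancer; inactive = ratio between 0.8 and the set upper limit.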

A short description of the test: Cy5 fluorescence quenchers or enhancers, artefact control for HCV NS3 helicase inhibitor project, biochemical, ChemBridge library, Cy5 readout (AID 720488). To be noted: Cy5-dT15 DNA with NS3h, at 100 µM, actives lie on both sides, signal over control mean, under 1 quenches.
Consider `COc1ccc2oc(=O)c(C(=O)O)cc2c1`, for which the fluorescence interference ratio was 1.08 (inactive). Take `CCN(CC)c1ccc(C=C2C(=O)N(C)C(=O)N(C)C2=O)c(O)c1`: the fluorescence interference ratio was 2.02 (active). As for `CCOC(=O)c1sc(NC(=O)COc2ccc(C)cc2C)c(C(=O)OCC)c1C`, the fluorescence interference ratio was 0.985 (inactive). Take `CCOC(=O)c1ccc(NC(=O)c2ccccc2OC)cc1`: the fluorescence interference ratio was 0.661 (active). With `COc1ccc(C2=CC=C(c3ccc(OC)cc3)C2)cc1` the figure was 0.865 (inactive); with `O=C(Nc1cc([N+](=O)[O-])ccc1O)c1ccc(C(=O)Nc2cc([N+](=O)[O-])ccc2O)cc1`, 1.24 (active). The value for `S=C(Nc1ccccc1)Nc1ccccc1NC(=S)Nc1ccccc1` was 1.03 (inactive); that for `COCCOC(=O)c1c(C)oc2ccc(OCC(N)=O)cc12` was 1.05 (inactive); that for `CCc1ccccc1NC(=O)C(=O)NCc1ccco1` was 1.09 (inactive). With `CN(C(=O)COc1ccc2ccccc2c1)c1ccccc1` the figure was 1.02 (inactive); with `Cc1ccccc1CC1S/C(=N/N=C\c2ccc(N(C)C)cc2)NC1=O` (stereo unspecified), 0.981 (inactive).

`Cc1cc(Br)cc(C)c1NC(=O)c1cc2ccccc2o1`: the fluorescence interference ratio was 0.937 (inactive). With `COC(=O)c1cc(NC(=O)COc2ccc([N+](=O)[O-])cc2)cc(C(=O)OC)c1` the figure was 1.05 (inactive). With `O=C(Nc1ccc(Br)cc1)c1ccc(S(=O)(=O)N2CCCC2)cc1` the figure was 0.938 (inactive); with `COc1ccccc1/C=C1\SC(=S)N(CC(C)C)C1=O`, 0.946 (inactive); with `CCC(C)c1ccc(NC(=O)c2ccc([N+](=O)[O-])cc2)cc1` (stereo unspecified), 1.06 (inactive).

Turning to `CC(=O)c1ccc(NC(=O)c2c(Cl)cccc2Cl)cc1`, the fluorescence interference ratio was 1.03 (inactive). As for `O=C(NC(=S)Nc1ccc2oc(-c3ccc(Br)cc3)nc2c1)c1ccco1`, the fluorescence interference ratio was 1.09 (inactive). With `Cc1ccc(C(=O)Nc2cccc(-c3nc4ccccc4o3)c2C)cc1` the figure was 0.985 (inactive); with `O=C(CCN1C(=O)/C(=C/c2ccccc2)SC1=S)Nc1cccc(Cl)c1`, 1.04 (inactive). As for `Cc1ccc(OCC(=O)Nc2cc([N+](=O)[O-])ccc2Cl)cc1`, the fluorescence interference ratio is 1.03 (inactive). With `O=C(/C=C/c1ccc(F)cc1)Nc1cccc(Cl)c1Cl` the figure was 1.01 (inactive); with `Oc1cccc(Nc2nc(-c3ccc(Br)cc3)cs2)c1`, 0.941 (inactive). The value for `O=C1CC2c3ccccc3C1C1C(=O)N(c3ccc(Br)cc3)C(=O)C21` (stereo unspecified) was 1.04 (inactive); that for `CSc1ccccc1NC(=O)CSc1nc2ccccc2o1` was 0.737 (active); that for `CCOC(=O)C(C#N)C(=S)Nc1ccccc1` (stereo unspecified) was 1.02 (inactive). The value for `Cc1c(N2C(=O)S/C(=C\c3ccc(N(C)C)cc3)C2=O)c(=O)n(-c2ccccc2)n1C` was 1.02 (inactive); that for `O=C(Nc1ccc2oc(-c3cccc(Cl)c3Cl)nc2c1)c1ccccc1[N+](=O)[O-]` was 1.11 (inactive).

On to `O=C1NC(=Nc2cccc(O)c2)S/C1=C\c1cccc(O)c1`, for which the fluorescence interference ratio was 0.898 (inactive). With `CCN1C(=O)C(=Cc2ccc(O)cc2)C(=O)NC1=S` the figure was 1.02 (inactive); with `CCCOc1ccc(C(=O)Nc2ccc(N(CC)CC)cc2)cc1`, 1.28 (active). In the case of `O=C(CN(c1ccc(Br)cc1)S(=O)(=O)c1ccccc1)NCC1CCCO1` (stereo unspecified), the fluorescence interference ratio was 1.03 (inactive). `Cc1cc(C)c(NC(=O)C(=O)NCC(C)O)c(C)c1` (stereo unspecified): the fluorescence interference ratio is 1.01 (inactive).

Regarding `NCCCCNc1ccc([N+](=O)[O-])cc1`, the fluorescence interference ratio was 0.959 (inactive). The value for `COC(=O)c1ccccc1NC(=O)c1cncc(Br)c1` was 0.974 (inactive); that for `Cc1ccc(N2C(=O)C3C4c5ccccc5C(C)(c5ccccc54)C3C2=O)cc1` (stereo unspecified) was 0.929 (inactive); that for `CP(=O)(c1ccc(C(N)=O)cc1)c1ccc(C(N)=O)cc1` was 1.06 (inactive).

As to `Cc1ccc(NC(=O)c2cccc(C(=O)Nc3ccc(C)cc3)n2)cc1`, the fluorescence interference ratio was 0.981 (inactive). The value for `CCOc1cccc2c1NC(C)(C)c1sn(-c3ccccc3)c(=S)c1-2` was 0.947 (inactive); that for `Cc1cc(Nc2cccc(C(F)(F)F)c2)n2c(nc3ccccc32)c1C#N` was 1.06 (inactive). With `COc1ccccc1CN1CCN(C(=O)c2ccc([N+](=O)[O-])cc2)CC1` the figure was 1.03 (inactive). With `NC(=NS(=O)(=O)c1ccccc1)c1ccc(Cl)cc1` the figure was 1.06 (inactive); with `COc1ccc(NC(=O)c2cccc(Cl)c2Cl)cc1OC`, 0.784 (active); with `O=Cc1ccc(/C=C2/SC(=S)N(c3cccc(Cl)c3)C2=O)cc1`, 1.1 (inactive).

On to `COC(=O)C1=C(O)/C(=C\c2ccccc2C(F)(F)F)N=C1C`, for which the fluorescence interference ratio is 0.891 (inactive). With `Cc1ccc(NC(=O)c2ccc(NC(=O)c3ccc(Cl)cc3Cl)cc2)cc1` the figure was 0.959 (inactive); with `O=C(c1ccc(Cl)cc1)N1N=C(c2ccc(F)cc2)CC1(O)C(F)(F)F` (stereo unspecified), 0.933 (inactive); with `CC1=NN(C(=O)c2ccc(Br)cc2)C(O)(c2ccccc2)C1` (stereo unspecified), 0.753 (active).

For `O=C1/C(=C\c2cn(Cc3ccccc3F)c3ccccc23)SC(=S)N1c1ccc([N+](=O)[O-])cc1`, the fluorescence interference ratio was 0.998 (inactive).

`CCc1ccc2oc(-c3ccc(NC(=O)c4ccccc4[N+](=O)[O-])cc3)nc2c1`: the fluorescence interference ratio was 0.659 (active). With `Cc1ccc(OCC(=O)NC(C)C)cc1` the figure was 1.11 (inactive). Regarding `CCN(CC)c1ccc(/C=C2\C(=O)NC(=O)N(c3ccc(OC)cc3)C2=O)c(OC)c1`, the fluorescence interference ratio was 1.26 (active).

As to `Cc1ccc(C(=O)Nc2ccc(Cl)cn2)cc1[N+](=O)[O-]`, the fluorescence interference ratio was 1.02 (inactive). `COc1ccc(OC)c(N2C(=O)NC(=O)C(=Cc3ccc(C)o3)C2=O)c1`: the fluorescence interference ratio is 1.1 (inactive).

Turning to `COc1ccc(N=Cc2sccc2C)c([N+](=O)[O-])c1`, the fluorescence interference ratio is 1.02 (inactive). With `CC(=O)c1cccc(N2C(=O)C3C4C=CC(C5CC45)C3C2=O)c1` (stereo unspecified) the figure was 0.66 (active). Consider `COC(=O)c1ccc(COc2ccc3c4c(c(=O)oc3c2)CCC4)cc1`, for which the fluorescence interference ratio is 0.926 (inactive). With `CCOc1cc(/C=C(\C#N)c2nc3ncc(Br)cc3[nH]2)ccc1O` the figure was 0.791 (active); with `O=C(COc1ccccc1Cl)Nc1ccc(O)cc1C(=O)O`, 1 (inactive); with `Cc1cc(OCC(=O)Nc2c(C)cccc2C)ccc1Cl`, 0.96 (inactive). The value for `C=CCN1C(=O)/C(=C/c2ccccc2OCc2ccc([N+](=O)[O-])cc2)SC1=S` was 1.07 (inactive).
